Source: PubChem BioAssay AID1159580 (chemical genetic matrix, 2015)
In all, about 5,500 compounds went through this assay and about 2,000 (36%) were called active. Inconclusive results (about 18%) are left out. Rule as the data show it: active = normalized growth mostly below about 0.91 (no sharp cut-off); inconclusive = no clear call, values can overlap the other calls; inactive = mostly above about 0.92. Some of the results follow.

Assay: chemical genetic growth profiling, strain panel (AID 1159580);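 also: tested at 20 µM; growth read once vehicle control cultures reached saturation at 30 °C; 1 = growth at the plate median or of vehicle wells; lower values mean less growth of the strain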
Conditions: growth OD
[1] = S. cerevisiae deletion strains, locus YDL101C, strain DUN1, hits give low values
[2] = S. cerevisiae deletion strains, locus YHR030C, strain SLT2, hits give low values

Measured: normalized growth

COCCCNC(=S)N/N=C\c1cc(Cl)cc(Cl)c1O
active: [2] 0.797 | S. cerevisiae deletion strains, locus YPL256C, strain CLN2, hits give low values 0.859
inactive: S. cerevisiae deletion strains, locus YAR019C, strain CDC15, hits give low values 0.958 | S. cerevisiae deletion strains, locus YBL105C, strain PKC1, hits give low values 0.946 | S. cerevisiae deletion strains, locus YBR135W, strain CKS1, hits give low values 0.957 | S. cerevisiae deletion strains, locus YBR136W, strain MEC1, hits give low values 0.956 | S. cerevisiae deletion strains, locus YBR160W, strain CDC28, hits give low values 0.965 | S. cerevisiae deletion strains, locus YDL017W, strain CDC7, hits give low values 0.951 | S. cerevisiae deletion strains, locus YDL028C, strain MPS1, hits give low values 0.951 | [1] 0.959 | S. cerevisiae deletion strains, locus YDL108W, strain KIN28, hits give low values 0.961 | S. cerevisiae deletion strains, locus YDL132W, strain cdc53, hits give low values 0.958 | S. cerevisiae deletion strains, locus YDL214C, strain PRR2, hits give low values 0.942 | S. cerevisiae deletion strains, locus YDR052C, strain DBF4, hits give low values 0.956 | S. cerevisiae deletion strains, locus YDR054C, strain cdc34, hits give low values 0.947 | S. cerevisiae deletion strains, locus YDR226W, strain ADK1, hits give low values 0.951 | S. cerevisiae deletion strains, locus YDR477W, strain SNF1, hits give low values 0.914 | S. cerevisiae deletion strains, locus YER123W, strain YCK3, hits give low values 0.944 | S. cerevisiae deletion strains, locus YER133W, strain GLC7, hits give low values 0.924 | S. cerevisiae deletion strains, locus YFL009W, strain cdc4, hits give low values 0.952 | S. cerevisiae deletion strains, locus YFL029C, strain CAK1, hits give low values 0.958 | S. cerevisiae deletion strains, locus YFR003C, strain YPI1, hits give low values 0.954 | S. cerevisiae deletion strains, locus YFR019W, strain FAB1, hits give low values 0.962 | S. cerevisiae deletion strains, locus YFR028C, strain CDC14, hits give low values 0.968 | S. cerevisiae deletion strains, locus YGR040W, strain KSS1, hits give low values 0.927 | S. cerevisiae deletion strains, locus YGR052W, strain FMP48, hits give low values 0.942 | S. cerevisiae deletion strains, locus YGR092W, strain DBF2, hits give low values 0.783 | S. cerevisiae deletion strains, locus YHR079C, strain IRE1, hits give low values 0.903 | S. cerevisiae deletion strains, locus YHR082C, strain KSP1, hits give low values 0.983 | S. cerevisiae deletion strains, locus YHR205W, strain SCH9, hits give low values 0.853 | S. cerevisiae deletion strains, locus YIL147C, strain SLN1, hits give low values 0.957 | S. cerevisiae deletion strains, locus YJL095W, strain BCK1, hits give low values 0.904 | S. cerevisiae deletion strains, locus YJL128C, strain PBS2, hits give low values 0.924 | S. cerevisiae deletion strains, locus YJL157C, strain FAR1, hits give low values 0.918 | S. cerevisiae deletion strains, locus YJR016C, strain ILV3, hits give low values 0.957 | S. cerevisiae deletion strains, locus YJR066W, strain TOR1 (second series), hits give low values 0.887 | S. cerevisiae deletion strains, locus YJR066W, strain TOR1, hits give low values 0.957 | S. cerevisiae deletion strains, locus YKL048C, strain ELM1, hits give low values 0.936 | S. cerevisiae deletion strains, locus YKL067W, strain YNK1, hits give low values 0.953 | S. cerevisiae deletion strains, locus YKL101W, strain HSL1, hits give low values 0.946 | S. cerevisiae deletion strains, locus YKL193C, strain SDS22, hits give low values 0.953 | S. cerevisiae deletion strains, locus YKL203C, strain TOR2, hits give low values 0.953 | S. cerevisiae deletion strains, locus YLR113W, strain HOG1, hits give low values 0.904 | S. cerevisiae deletion strains, locus YLR133W, strain CKI1, hits give low values 0.924 | S. cerevisiae deletion strains, locus YLR403W, strain SFP1, hits give low values 0.889 | S. cerevisiae deletion strains, locus YML070W, strain DAK1, hits give low values 0.95 | S. cerevisiae deletion strains, locus YMR001C, strain CDC5, hits give low values 0.956 | S. cerevisiae deletion strains, locus YMR205C, strain PFK2 (second series), hits give low values 0.943 | S. cerevisiae deletion strains, locus YMR277W, strain FCP1, hits give low values 0.962 | S. cerevisiae deletion strains, locus YNL006W, strain LST8, hits give low values 0.963 | S. cerevisiae deletion strains, locus YNL020C, strain ARK1, hits give low values 0.903 | S. cerevisiae deletion strains, locus YNL161W, strain CBK1, hits give low values 0.959 | S. cerevisiae deletion strains, locus YNL183C, strain NPR1, hits give low values 0.988 | S. cerevisiae deletion strains, locus YNL207W, strain RIO2, hits give low values 0.957 | S. cerevisiae deletion strains, locus YNL222W, strain SSU72, hits give low values 0.962 | S. cerevisiae deletion strains, locus YNL307C, strain MCK1 (second series), hits give low values 0.909 | S. cerevisiae deletion strains, locus YOL078W, strain AVO1, hits give low values 0.962 | S. cerevisiae deletion strains, locus YOL136C, strain PFK27, hits give low values 0.953 | S. cerevisiae deletion strains, locus YOR061W, strain CKA2, hits give low values 0.951 | S. cerevisiae deletion strains, locus YOR119C, strain RIO1, hits give low values 0.989 | S. cerevisiae deletion strains, locus YOR231W, strain MKK1, hits give low values 0.943 | S. cerevisiae deletion strains, locus YOR329C, strain SCD5, hits give low values 0.96 | S. cerevisiae deletion strains, locus YPL031C, strain PHO85, hits give low values 0.904 | S. cerevisiae deletion strains, locus YPL153C, strain RAD53, hits give low values 0.903 | S. cerevisiae deletion strains, locus YPL204W, strain HRR25, hits give low values 0.882 | S. cerevisiae deletion strains, locus YPL209C, strain IPL1, hits give low values 0.962 | S. cerevisiae deletion strains, locus YPR025C, strain CCL1, hits give low values 0.961 | S. cerevisiae deletion strains, locus YPR106W, strain ISR1, hits give low values 0.955 | S. cerevisiae deletion strains, locus YPR111W, strain DBF20, hits give low values 0.96 | S. cerevisiae deletion strains, strain NNK1, hits give low values 0.955 | S. cerevisiae deletion strains, strain TSCII, hits give low values 0.956

COCCCNC(=S)N/N=C\c1cccc(OC)c1O
inactive: S. cerevisiae deletion strains, locus YAL013W, strain DEP1, hits give low values 0.984 | S. cerevisiae deletion strains, locus YBR229C, strain ROT2, hits give low values 1.02 | S. cerevisiae deletion strains, locus YCL061C, strain MRC1, hits give low values 0.979 | [1] 0.998 | S. cerevisiae deletion strains, locus YDL134C, strain PPH21, hits give low values 1.01 | S. cerevisiae deletion strains, locus YDR150W, strain NUM1, hits give low values 0.928 | S. cerevisiae deletion strains, locus YEL061C, strain CIN8, hits give low values 0.999 | S. cerevisiae deletion strains, locus YGR078C, strain PAC10, hits give low values 0.991 | [2] 1.01 | S. cerevisiae deletion strains, locus YHR087W, strain rtc3, hits give low values 1.01 | S. cerevisiae deletion strains, locus YJR043C, strain POL32, hits give low values 1.01 | S. cerevisiae deletion strains, locus YJR075W, strain HOC1, hits give low values 0.979 | S. cerevisiae deletion strains, locus YLR039C, strain RIC1, hits give low values 1.11 | S. cerevisiae deletion strains, locus YLR058C, strain SHM2 (second series), hits give low values 0.997 | S. cerevisiae deletion strains, locus YLR085C, strain ARP6, hits give low values 0.978 | S. cerevisiae deletion strains, locus YLR262C, strain YPT6, hits give low values 1.08 | S. cerevisiae deletion strains, locus YML094W, strain GIM5, hits give low values 0.994 | S. cerevisiae deletion strains, locus YMR219W, strain ESC1, hits give low values 0.991 | S. cerevisiae deletion strains, locus YMR263W, strain SAP30, hits give low values 0.991 | S. cerevisiae deletion strains, locus YMR307W, strain GAS1, hits give low values 0.951 | S. cerevisiae deletion strains, locus YNL153C, strain GIM3, hits give low values 0.987 | S. cerevisiae deletion strains, locus YNL298W, strain CLA4 (second series), hits give low values 1.04 | S. cerevisiae deletion strains, locus YNL322C, strain KRE1, hits give low values 0.989 | S. cerevisiae deletion strains, locus YNR030W, strain Alg12, hits give low values 0.982 | S. cerevisiae deletion strains, locus YOL006C, strain TOP1, hits give low values 0.988 | S. cerevisiae deletion strains, locus YPL055C, strain LGE1, hits give low values 0.856 | S. cerevisiae deletion strains, locus YPL241C, strain CIN2, hits give low values 0.964 | S. cerevisiae deletion strains, locus YPR135W, strain CTF4, hits give low values 0.94 | S. cerevisiae strains, strain wild type, hits give low values 1.02
